Whole data set: some 81,000 sequences, median “one-hybrid fitness for binding NBS DNA” near -0.1, cut for the highest 2% near 0.36. What follows is part of a selection rich in the highest values, with near analogues and random picks from the rest.
B1: Caulobacter ParB omega fusion; a variant is named by its letters at X, in order, B8GW30 (parent)
chain: MESVVVGEPGMSEGRRGLGRGLSALLGEVDAAPAQAPGEQLGGSREAPIEILQRNPDQPRRTFREEDLEDLSNSIREKGVLQPILVRPSPDTAGEYQIVAGERAWRAAQRAGLKTVPIMVRELDDLAVLEIGIIENVQRADLNVLEEALSYKVLMEKFERTQENIAQTIGKSXSHVANXMRLLXLPDEVQSYLVSGELTAXHARAIAAAADPVALAKQIIEGGLSVRETEALARKAPNLSAGKSKGGRPPRVKDTDTQALESDLSSVLGLDVSIDHRGSTGTLTITYATLEQLDDLCNRLTRGI

Variants of: B1
Experiment: one-hybrid fitness for binding NBS DNA (the Noc-binding site; scaled: cognate 1, non-cognate 0); higher = stronger binding
Details: with NBS DNA site
Outline: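 Values were rescaled so that cognate is 1 and non-cognate is 0. Each is a fitness, the log change in a variant's read ratio to wild type from Illumina reads of plasmids before and after selection, with three replicate libraries pooled and variants under 10 reads dropped. Selection of the Caulobacter ParB libraries, four specificity codons randomised, used E. coli USO with a HIS3 reporter, site 19 bp from the promoter, on M9-minus-histidine with 0.1 mM IPTG and 5 mM 3-AT for 48 hours at 37°C.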

| Variant | one-hybrid fitness for binding NBS DNA |
| --- | --- |
| PDHK | ≤ 0.2 |
| MVPA | ≤ 0.2 |
| MAQR | ≤ 0.2 |
| QYDM | ≤ 0.2 |
| QYYT | 0.352 |
| QYAS | 0.327 |
| QYRM | 0.394 |
| QYKS | 0.643 |
| QYKD | 0.212 |
| QYRT | 0.733 |
| QYIT | 0.355 |
| QYAT | 0.427 |
| QYYM | ≤ 0.2 |
| QYKP | 0.232 |
| QYFT | 0.335 |
| SPCH | ≤ 0.2 |
| YMAS | ≤ 0.2 |
| ELYR | ≤ 0.2 |
| YQKG | ≤ 0.2 |
| QERT | ≤ 0.2 |
| TNGI | ≤ 0.2 |
| RKAP | ≤ 0.2 |
| RKFS | 0.435 |
| RKAS | 0.597 |
| RKAD | ≤ 0.2 |
| RKFN | ≤ 0.2 |

| Variant | one-hybrid fitness for binding NBS DNA |
| --- | --- |
| RKFP | ≤ 0.2 |
| EDSG | ≤ 0.2 |
| VTLK | ≤ 0.2 |
| ISMT | ≤ 0.2 |
| SRDR | ≤ 0.2 |
| QCYN | ≤ 0.2 |
| QSYN | ≤ 0.2 |
| QSRN | 0.374 |
| QSDN | ≤ 0.2 |
| QCRN | 0.482 |
| QPRN | ≤ 0.2 |
| KTCN | ≤ 0.2 |
| LIAD | ≤ 0.2 |
| LNLA | ≤ 0.2 |
| QQKI | 0.399 |
| QQVI | ≤ 0.2 |
| QQDI | ≤ 0.2 |
| QQFI | ≤ 0.2 |
| QQRI | 0.383 |
| QQYI | ≤ 0.2 |
| ESLH | ≤ 0.2 |
| QARN | 0.349 |
| QARH | 0.529 |
| QAYH | ≤ 0.2 |
| QAIS | ≤ 0.2 |
| QARS | 0.644 |

| Variant | one-hybrid fitness for binding NBS DNA |
| --- | --- |
| QAYS | 0.305 |
| TNFS | ≤ 0.2 |
| TAIV | ≤ 0.2 |
| LTFR | ≤ 0.2 |
| SLFT | ≤ 0.2 |
| ITST | ≤ 0.2 |
| SLTL | ≤ 0.2 |
| QRDS | 0.468 |
| QRNE | 0.276 |
| QRNS | 0.716 |
| QRNF | 0.327 |
| QPDS | ≤ 0.2 |
| YEPF | ≤ 0.2 |
| HTTL | ≤ 0.2 |
| YPNR | ≤ 0.2 |
| EHEC | ≤ 0.2 |
| THMK | ≤ 0.2 |
| KCGR | ≤ 0.2 |
| KRQR | 0.552 |
| KSHR | ≤ 0.2 |
| KRHR | 0.616 |
| KRWR | 0.578 |
| KSWR | ≤ 0.2 |
| KCQR | ≤ 0.2 |
| KRGR | 0.557 |
| DRQR | ≤ 0.2 |

| Variant | one-hybrid fitness for binding NBS DNA |
| --- | --- |
| KPWR | ≤ 0.2 |
| KPGR | ≤ 0.2 |
| KCHR | ≤ 0.2 |
| NSRQ | ≤ 0.2 |
| TYKN | ≤ 0.2 |
| HHDR | ≤ 0.2 |
| DNHG | ≤ 0.2 |
| KRDR | 0.336 |
| KRNR | 0.661 |
| KCER | ≤ 0.2 |
| KCSR | ≤ 0.2 |
| KRER | 0.368 |
| KSER | ≤ 0.2 |
| NRSR | ≤ 0.2 |
| KRSR | 0.561 |
| KCNR | 0.223 |
| KRLR | 0.456 |
| DRLR | ≤ 0.2 |
| KCLR | ≤ 0.2 |
| IRGF | ≤ 0.2 |
| RLMT | 0.335 |
| QCPH | ≤ 0.2 |
| TMHT | ≤ 0.2 |
| KRCR | 0.55 |
| KCYR | ≤ 0.2 |
| NRCR | ≤ 0.2 |

| Variant | one-hybrid fitness for binding NBS DNA |
| --- | --- |
| KPYR | ≤ 0.2 |
| KCIR | ≤ 0.2 |
| KRRK | 0.319 |
| KRPR | 0.239 |
| KRIR | 0.378 |
| KRRR | 0.787 |
| KRRD | ≤ 0.2 |
| KCCR | ≤ 0.2 |
| KRYR | 0.545 |
| GERG | ≤ 0.2 |
| HQHR | ≤ 0.2 |
| VMTL | ≤ 0.2 |
| CRHA | ≤ 0.2 |
| HMKG | ≤ 0.2 |
| THLW | ≤ 0.2 |
| GMMA | ≤ 0.2 |
| QPRE | ≤ 0.2 |
| QSRE | 0.22 |
| QTKE | 0.378 |
| QRKE | 0.368 |
| QTVE | ≤ 0.2 |
| QCRE | 0.369 |
| QTYE | ≤ 0.2 |
| QTDE | ≤ 0.2 |
| QRVE | ≤ 0.2 |
| QTRE | 0.405 |

| Variant | one-hybrid fitness for binding NBS DNA |
| --- | --- |
| QRYE | 0.207 |
| QCKE | 0.297 |
| DNPC | ≤ 0.2 |
| TLCS | ≤ 0.2 |
| AKQC | ≤ 0.2 |
| YPSA | ≤ 0.2 |
| VEHK | ≤ 0.2 |
| IPPG | ≤ 0.2 |
| NQDG | ≤ 0.2 |
| HSKR | ≤ 0.2 |
| CSCG | ≤ 0.2 |
| RDNI | ≤ 0.2 |
| RVSH | ≤ 0.2 |
| RVSN | ≤ 0.2 |
| RVSS | 0.39 |
| RVSP | ≤ 0.2 |
| RVST | 0.463 |
| RVSR | 0.439 |
| RVSC | ≤ 0.2 |
| RVSF | ≤ 0.2 |
| RVSD | ≤ 0.2 |
| TKDA | ≤ 0.2 |
| NVIT | ≤ 0.2 |

From a collection of fitness landscapes (doi:10.1016/j.celrep.2020.107928)
